# Measured values published in PubChem BioAssay (Tox21).
# Records with an inconclusive call do not appear. Entries that show only a call come without a potency. Calls of active or inactive are those of the source. Unless noted, calls follow the shape of the dose curve; as a rule, active = well fitted curve in the direction sought with a large enough effect in the repeat runs; inconclusive = weak or mixed curves; inactive = no such curve, though single readings can be large; an effect the other way counts as inactive or inconclusive.
# What was measured:
# [1] = qHTS assay to identify small molecule agonists of H2AX (AID 1224845; active = well fitted activation curve with a large enough effect in the signal ratio in the repeat runs, not every such curve was filed as active; the % refers to the signal ratio)
# Procedure, shortened: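 Phospho-H2AX Ser139 measured by HTRF (ex 320 nm; em 665 and 620 nm) after 24 hr antibody incubation. Compounds, 15 concentrations, 0.76% DMSO, were applied to CHO-K1 cells for 3hr at 37C before lysis.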
# [2] = qHTS assay to identify small molecule agonists of the hypoxia (HIF-1) signaling pathway (AID 1224846; active = well fitted activation curve with a large enough effect in the signal ratio in the repeat runs, not every such curve was filed as active; the % refers to the signal ratio)
# Procedure, shortened: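 ME-180 HRE-bla reporter cells; compounds in DMSO, 17 h at 37C; read-out beta-lactamase via CCF4-AM FRET.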
# [3] = qHTS RealTime-Glo MT Cell Viability Assay in HepG2 cells - 24 hour (AID 1224867); also: nearly all actives have a fitted effect of over 50% in size
# Procedure, shortened: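 HepG2 cells were seeded at 600 cells/well together with NanoLuc luciferase and a cell-permeant prosubstrate, preincubated 5 h at 37 C/5% CO2, then pin-dosed with compounds in DMSO. Nonlytic luminescence from viable cells was read at each time point.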
# [4] = qHTS RealTime-Glo MT Cell Viability Assay in HEK293 cells - 32 hour (AID 1224868); also: nearly all actives have a fitted effect of over 50% in size; also: potency is read from the fitted curve at half-maximal effect
# Procedure, shortened: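 HEK293 cells were seeded at 600 cells/well together with NanoLuc luciferase and cell-permeant prosubstrate, preincubated 5 h at 37 C/5% CO2, then given compound in DMSO by pintool. Luminescence from viable-cell prosubstrate reduction was read repeatedly over 40 h.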
# [5] = A CellTox Green Cytotoxicity Assay to monitor cytotoxicity in HEK293 cells - 0 hour (AID 1224869); also: nearly all actives have a fitted effect of over 50% in size
# Procedure, shortened: (§1)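 Real-time, in one plate: 600 HEK293 cells/well with dead-cell DNA dye, pinned compound after 5 h, 37 C incubation over 40 h; viable cells give no appreciable fluorescence.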
# [6] = qHTS RealTime-Glo MT Cell Viability Assay in HepG2 cells - 40 hour (AID 1224870); also: nearly all actives have a fitted effect of over 50% in size
# Procedure, shortened: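 Real-time viability: cells seeded at 600 per well together with NanoLuc and cell-permeant prosubstrate, compounds added after 5 h incubation. Luminescence tracked at 0, 8, 16, 24, 32 and 40 h of exposure.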
# [7] = A CellTox Green Cytotoxicity Assay to monitor cytotoxicity in HEK293 cells - 40 hour (AID 1224871); also: nearly all actives have a fitted effect of over 45% in size
# Procedure, shortened: as §1
# [8] = qHTS assay to identify small molecule antagonists of the estrogen related receptor (ERR) signaling pathway from Tox21 library (AID 1224848); also: nearly all actives have a fitted effect of over 50% in size
# Procedure, shortened: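 ERR cell line, 2,000 cells/well. 6 h settle, then compound (DMSO) added; 18 h at 37 C; ONE-Glo luminescence after 30 min RT.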
# [9] = qHTS assay to identify small molecule agonists of the estrogen related receptor (ERR) signaling pathway from Tox21 library (AID 1224849; calls by dose curve; also: nearly all actives have a fitted effect of over 15% in size)
# Procedure, shortened: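 Luciferase activity in ERR pathway reporter cells served as the agonist readout; exposure lasted 18 h at 37 C, with ONE-Glo detection after 30 min at room temperature.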
# [10] = qHTS assay to identify small molecule agonists of H2AX - cell viability counter screen (AID 1224847; calls by dose curve; also: top concentration of the series differs between compounds; nearly all actives have a fitted effect of over 30% in size)
# Procedure, shortened: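 Viability of CHO-K1 (wild type) cells after 3 hr compound exposure was measured by CellTiter-Glo luminescence.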
SMILES,Potency [1],outcome [2],outcome [3],Potency [4],outcome [5],Potency [6],Potency [7],Potency [8],outcome [9],outcome [10]
CC/C=C\CCOC(C)OCC (stereo not given),inactive,inactive,inactive,inactive,inactive,inactive,inactive,,,
CCCCCCC1CCC(=O)O1 (stereo not given),inactive,inactive,inactive,inactive,,inactive,inactive,inactive,inactive,
CCCO[Si](OCCC)(OCCC)OCCC,inactive,inactive,inactive,inactive,,inactive,inactive,inactive,inactive,
O=C(O)CNC(=O)c1ccccc1,inactive,inactive,inactive,inactive,inactive,inactive,inactive,,,
Cc1ccnc(NS(=O)(=O)c2ccc(N)cc2)n1,inactive,,inactive,inactive,inactive,inactive,inactive,inactive,inactive,inactive
COC(=O)C1=C(C)NC(C)=C(C(=O)OC(C)C)C1c1cccc2nonc12 (stereo not given),inactive,,,19 µM (active),inactive,,inactive,,inactive,inactive
CCCCCCCCCC[N+](C)(C)[O-],inactive,,inactive,inactive,inactive,inactive,inactive,inactive,inactive,inactive
CCN(CC#N)c1cccc(C)c1,inactive,,inactive,inactive,inactive,inactive,inactive,,,inactive
CC1(C)[C@@H]2CC[C@@]1(C)[C@H](O)C2,inactive,,inactive,inactive,inactive,inactive,inactive,,,inactive
CCN[C@H]1C[C@H](C)S(=O)(=O)c2sc(S(N)(=O)=O)cc21,inactive,,inactive,inactive,inactive,inactive,inactive,,,inactive
